Measured values as given in PubChem BioAssay AID1159580 (chemical genetic matrix, 2015).
Among all 5,500 compounds or so, about 2,000 (36%) were called active. Roughly 18% stayed inconclusive and do not appear here. Rule as the data show it: active = normalized growth mostly below about 0.91 (no sharp cut-off); inconclusive = no clear call, values can overlap the other calls; inactive = mostly above about 0.92. The list shows a part of the results.

Assay: chemical genetic growth profiling, strain panel (AID 1159580);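 also: tested at 20 µM; growth read once vehicle control cultures reached saturation at 30 °C; 1 = growth at the plate median or of vehicle wells; lower values mean less growth of the strain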
Settings: S. cerevisiae deletion strains, growth OD
[1] = locus YHR030C, strain SLT2, stronger effect = lower value

Measured: normalized growth

CC[N+](C)(CC)CCOC(=O)C(O)(c1ccccc1)C1CCCCC1 (stereo not drawn)
inactive: [1] 0.989 | locus YHR079C, strain IRE1, stronger effect = lower value 1 | locus YJL095W, strain BCK1, stronger effect = lower value 0.982 | locus YJR066W, strain TOR1, stronger effect = lower value 0.901 | locus YLR113W, strain HOG1, stronger effect = lower value 1.03 | locus YNL183C, strain NPR1, stronger effect = lower value 0.913 | locus YOR231W, strain MKK1, stronger effect = lower value 0.988 | locus YPL256C, strain CLN2, stronger effect = lower value 0.989

COc1ccc(C2=C(C(C)=O)C(C)=NC(=S)C2C#N)cc1 (stereo not drawn)
active: locus YPR135W, strain CTF4, stronger effect = lower value 0.356
inactive: locus YAL013W, strain DEP1, stronger effect = lower value 1.01 | locus YBR229C, strain ROT2, stronger effect = lower value 1.02 | locus YCL061C, strain MRC1, stronger effect = lower value 1.01 | locus YDL101C, strain DUN1, stronger effect = lower value 1.05 | locus YDR150W, strain NUM1, stronger effect = lower value 0.933 | locus YEL061C, strain CIN8, stronger effect = lower value 1.04 | locus YGR078C, strain PAC10, stronger effect = lower value 0.993 | [1] 0.947 | locus YHR087W, strain rtc3, stronger effect = lower value 1.04 | locus YJL187C, strain SWE1, stronger effect = lower value 1 | locus YJR043C, strain POL32, stronger effect = lower value 1.04 | locus YJR075W, strain HOC1, stronger effect = lower value 1.01 | locus YKL190W, strain CNB1, stronger effect = lower value 0.987 | locus YLR039C, strain RIC1, stronger effect = lower value 0.977 | locus YLR058C, strain SHM2 (second series), stronger effect = lower value 0.994 | locus YLR085C, strain ARP6, stronger effect = lower value 0.89 | locus YLR262C, strain YPT6, stronger effect = lower value 0.972 | locus YML094W, strain GIM5, stronger effect = lower value 1.12 | locus YMR219W, strain ESC1, stronger effect = lower value 0.998 | locus YMR263W, strain SAP30, stronger effect = lower value 0.905 | locus YMR307W, strain GAS1, stronger effect = lower value 0.702 | locus YNL128W, strain TEP1, stronger effect = lower value 0.983 | locus YNL153C, strain GIM3, stronger effect = lower value 1.03 | locus YNL298W, strain CLA4 (second series), stronger effect = lower value 0.89 | locus YNL322C, strain KRE1, stronger effect = lower value 1 | locus YNR030W, strain Alg12, stronger effect = lower value 0.987 | locus YOL006C, strain TOP1, stronger effect = lower value 0.754 | locus YPL055C, strain LGE1, stronger effect = lower value 0.97 | locus YPL241C, strain CIN2, stronger effect = lower value 0.943
